For some assays here: Entries with a potency or affinity are not part of this list.
How the values were obtained:
Set-up in all cases: scale not given: direction of the effect not stated beside the values
[1] = target: Protein translocase subunit SecA (Escherichia coli (strain K12)) (UniProt P10408); experiment: Assay to Identify E. coli SecA ATPase Inhibitors; type: functional; settings: 30 µM
[2] = target: T1, Ubiquitin-activating enzyme e1, putative (Leishmania donovani (strain BPK282A1)) (UniProt E9BSI1); experiment: Leishmania donovani Ubiquitin Activating Enzyme (LdE1); type: functional; settings: 30 µM
T1 sequence (whole entry): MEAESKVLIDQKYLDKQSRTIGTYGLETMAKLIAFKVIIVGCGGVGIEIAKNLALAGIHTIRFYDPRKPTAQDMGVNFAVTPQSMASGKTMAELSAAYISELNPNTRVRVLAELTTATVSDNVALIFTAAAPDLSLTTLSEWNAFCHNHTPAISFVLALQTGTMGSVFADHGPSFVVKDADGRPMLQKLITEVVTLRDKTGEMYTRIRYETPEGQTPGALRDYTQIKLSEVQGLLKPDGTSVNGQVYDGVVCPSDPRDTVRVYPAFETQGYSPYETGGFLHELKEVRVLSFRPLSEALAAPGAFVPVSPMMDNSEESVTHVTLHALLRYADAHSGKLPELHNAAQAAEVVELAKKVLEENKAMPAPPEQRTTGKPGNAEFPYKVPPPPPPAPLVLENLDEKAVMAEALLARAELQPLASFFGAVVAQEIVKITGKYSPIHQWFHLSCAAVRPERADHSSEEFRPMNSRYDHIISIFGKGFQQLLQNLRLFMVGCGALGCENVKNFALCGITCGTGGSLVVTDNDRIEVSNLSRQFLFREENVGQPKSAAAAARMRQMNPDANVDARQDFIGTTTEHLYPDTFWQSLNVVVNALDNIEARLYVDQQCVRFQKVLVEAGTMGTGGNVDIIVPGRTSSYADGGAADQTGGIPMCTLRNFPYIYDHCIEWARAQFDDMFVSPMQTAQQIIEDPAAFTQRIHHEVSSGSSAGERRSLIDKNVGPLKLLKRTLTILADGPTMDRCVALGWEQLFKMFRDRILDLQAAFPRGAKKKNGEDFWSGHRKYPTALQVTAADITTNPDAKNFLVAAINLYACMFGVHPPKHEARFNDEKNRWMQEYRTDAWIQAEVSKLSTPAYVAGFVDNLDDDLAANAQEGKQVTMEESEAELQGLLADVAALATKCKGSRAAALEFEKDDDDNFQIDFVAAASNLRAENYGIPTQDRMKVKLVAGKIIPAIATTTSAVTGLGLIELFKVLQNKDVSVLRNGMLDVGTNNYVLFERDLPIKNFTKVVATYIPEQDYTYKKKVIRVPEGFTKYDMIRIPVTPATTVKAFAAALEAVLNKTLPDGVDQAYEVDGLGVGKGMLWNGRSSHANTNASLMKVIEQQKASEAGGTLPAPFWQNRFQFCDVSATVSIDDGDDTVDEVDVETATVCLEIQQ

[3] = target: AMP-activated protein kinase, AMPK (Homo sapiens) (UniProt P54646+O43741+P54619+Q9UGJ0+Q9Y478+Q13131+Q9UGI9); experiment: AMP-dependent Kinase enzyme assay. An in vitro enzyme assay that detects ADP turnover that is directly proportional to AMPK activity. This uses naive AMPK that is activated during the assay with MK-8722; type: functional; settings: 30 µM
[4] = target: Sialic acid-binding Ig-like lectin 9 (Homo sapiens) (UniProt Q9Y336); experiment: Hs-Siglec9 ALPHAscreen SOP 20170721; settings: 10 µM
Sequence of Sialic acid-binding Ig-like lectin 9 (Homo sapiens) (Q9Y336 whole entry): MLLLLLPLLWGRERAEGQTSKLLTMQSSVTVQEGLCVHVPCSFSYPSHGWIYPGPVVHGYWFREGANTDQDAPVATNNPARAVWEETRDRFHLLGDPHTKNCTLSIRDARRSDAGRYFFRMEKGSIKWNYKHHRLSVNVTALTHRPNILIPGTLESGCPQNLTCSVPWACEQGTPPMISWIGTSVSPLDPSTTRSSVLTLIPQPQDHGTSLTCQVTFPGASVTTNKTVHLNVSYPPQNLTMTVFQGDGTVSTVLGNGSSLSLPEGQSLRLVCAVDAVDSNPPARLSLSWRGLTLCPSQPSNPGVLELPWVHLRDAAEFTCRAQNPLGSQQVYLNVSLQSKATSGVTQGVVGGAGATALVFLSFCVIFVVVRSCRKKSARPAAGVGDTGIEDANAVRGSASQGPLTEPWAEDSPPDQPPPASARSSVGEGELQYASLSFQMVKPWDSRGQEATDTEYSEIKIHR

Trypanosoma cruzi = experiment: Trypanosoma cruzi phosphomannomutase and mannose-1-phosphate guanylyltransferase assay; type: functional; settings: 10 µM
[5] = target: T2, Arginase-2, mitochondrial (Homo sapiens) (UniProt P78540); experiment: in vitro enzyme assay to detect the production of urea directly proportional to the activity of Arginase II; type: functional; settings: 33.3 µM; note: in the data most compounds retested in dose-response had high values
T2 sequence (whole entry): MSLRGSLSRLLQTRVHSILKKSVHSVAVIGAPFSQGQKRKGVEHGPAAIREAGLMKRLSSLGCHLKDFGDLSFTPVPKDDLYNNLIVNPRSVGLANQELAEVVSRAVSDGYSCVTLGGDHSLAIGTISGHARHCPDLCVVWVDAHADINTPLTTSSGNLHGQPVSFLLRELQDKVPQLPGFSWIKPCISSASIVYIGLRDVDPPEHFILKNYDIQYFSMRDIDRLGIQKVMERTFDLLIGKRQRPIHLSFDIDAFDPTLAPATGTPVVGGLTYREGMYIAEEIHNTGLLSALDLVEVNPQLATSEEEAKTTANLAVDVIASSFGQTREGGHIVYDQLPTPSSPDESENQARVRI

[6] = target: T3, Proteasome subunit beta (Trypanosoma cruzi) (UniProt O96673); experiment: Trypanosoma cruzi proteasome chymotrypsin-like activity (TcProtChymo) assay.; note: in the data most compounds retested in dose-response had high values; type: functional; settings: 9.37 µM
T3 sequence (whole entry): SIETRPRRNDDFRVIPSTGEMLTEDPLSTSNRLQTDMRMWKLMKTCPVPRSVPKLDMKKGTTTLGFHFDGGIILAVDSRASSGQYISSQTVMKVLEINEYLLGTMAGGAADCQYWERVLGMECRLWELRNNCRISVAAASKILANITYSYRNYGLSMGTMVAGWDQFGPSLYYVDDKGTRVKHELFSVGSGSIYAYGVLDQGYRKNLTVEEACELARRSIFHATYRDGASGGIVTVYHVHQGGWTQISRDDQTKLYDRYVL

Homo sapiens = species on record: Homo sapiens; experiment: To identify inhibition of the IFN signalling (Jak-Stat) pathway via expression of an eGFP reporter gene under the control of an IFN-stimulated response element (ISRE) containing MxA promoter.; type: functional; settings: 30 µM
[7] = target: T4, Tyrosyl-tRNA synthetase, putative (Trypanosoma cruzi (strain CL Brener)) (UniProt Q4DSP6); experiment: Trypanosoma cruzi tyrosyl tRNA synthetase (TcYRS) _High Tyrosine SOP; type: functional; settings: 30 µM; note: in the data most compounds retested in dose-response had high values
T4 sequence (whole entry): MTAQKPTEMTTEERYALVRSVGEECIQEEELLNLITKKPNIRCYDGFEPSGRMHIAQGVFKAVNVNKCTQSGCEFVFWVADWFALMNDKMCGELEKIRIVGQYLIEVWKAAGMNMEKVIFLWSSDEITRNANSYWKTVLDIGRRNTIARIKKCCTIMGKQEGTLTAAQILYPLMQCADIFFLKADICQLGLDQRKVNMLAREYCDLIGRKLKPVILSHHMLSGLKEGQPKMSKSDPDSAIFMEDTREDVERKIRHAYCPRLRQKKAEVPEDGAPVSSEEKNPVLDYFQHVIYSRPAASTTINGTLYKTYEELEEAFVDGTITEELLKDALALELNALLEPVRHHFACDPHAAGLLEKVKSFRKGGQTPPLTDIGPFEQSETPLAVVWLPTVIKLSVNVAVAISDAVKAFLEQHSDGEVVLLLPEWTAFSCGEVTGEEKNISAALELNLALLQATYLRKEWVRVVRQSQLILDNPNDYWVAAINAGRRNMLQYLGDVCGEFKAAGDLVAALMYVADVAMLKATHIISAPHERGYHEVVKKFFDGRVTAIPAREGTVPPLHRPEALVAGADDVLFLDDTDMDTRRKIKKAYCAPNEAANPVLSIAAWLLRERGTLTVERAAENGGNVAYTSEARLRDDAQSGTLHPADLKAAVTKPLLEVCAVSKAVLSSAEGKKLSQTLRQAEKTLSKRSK

[8] = target: T4, Tyrosyl-tRNA synthetase, putative (Trypanosoma cruzi (strain CL Brener)); experiment: Trypanosoma cruzi tyrosyl tRNA synthetase (TcYRS) SOP; type: functional; settings: 30 µM
[9] = target: Chromo domain-containing protein 1 (Saccharomyces cerevisiae (strain ATCC 204508 / S288c) (Baker's yeast)) (UniProt P32657); experiment: ScCHD-1 Enzyme Inhibition Assay; type: functional; settings: 30 µM; note: in the data most compounds retested in dose-response had high values
Sequence of Chromo domain-containing protein 1 (Saccharomyces cerevisiae (strain ATCC 204508 / S288c) (Baker's yeast)) (P32657 whole entry, the tested form may be a part): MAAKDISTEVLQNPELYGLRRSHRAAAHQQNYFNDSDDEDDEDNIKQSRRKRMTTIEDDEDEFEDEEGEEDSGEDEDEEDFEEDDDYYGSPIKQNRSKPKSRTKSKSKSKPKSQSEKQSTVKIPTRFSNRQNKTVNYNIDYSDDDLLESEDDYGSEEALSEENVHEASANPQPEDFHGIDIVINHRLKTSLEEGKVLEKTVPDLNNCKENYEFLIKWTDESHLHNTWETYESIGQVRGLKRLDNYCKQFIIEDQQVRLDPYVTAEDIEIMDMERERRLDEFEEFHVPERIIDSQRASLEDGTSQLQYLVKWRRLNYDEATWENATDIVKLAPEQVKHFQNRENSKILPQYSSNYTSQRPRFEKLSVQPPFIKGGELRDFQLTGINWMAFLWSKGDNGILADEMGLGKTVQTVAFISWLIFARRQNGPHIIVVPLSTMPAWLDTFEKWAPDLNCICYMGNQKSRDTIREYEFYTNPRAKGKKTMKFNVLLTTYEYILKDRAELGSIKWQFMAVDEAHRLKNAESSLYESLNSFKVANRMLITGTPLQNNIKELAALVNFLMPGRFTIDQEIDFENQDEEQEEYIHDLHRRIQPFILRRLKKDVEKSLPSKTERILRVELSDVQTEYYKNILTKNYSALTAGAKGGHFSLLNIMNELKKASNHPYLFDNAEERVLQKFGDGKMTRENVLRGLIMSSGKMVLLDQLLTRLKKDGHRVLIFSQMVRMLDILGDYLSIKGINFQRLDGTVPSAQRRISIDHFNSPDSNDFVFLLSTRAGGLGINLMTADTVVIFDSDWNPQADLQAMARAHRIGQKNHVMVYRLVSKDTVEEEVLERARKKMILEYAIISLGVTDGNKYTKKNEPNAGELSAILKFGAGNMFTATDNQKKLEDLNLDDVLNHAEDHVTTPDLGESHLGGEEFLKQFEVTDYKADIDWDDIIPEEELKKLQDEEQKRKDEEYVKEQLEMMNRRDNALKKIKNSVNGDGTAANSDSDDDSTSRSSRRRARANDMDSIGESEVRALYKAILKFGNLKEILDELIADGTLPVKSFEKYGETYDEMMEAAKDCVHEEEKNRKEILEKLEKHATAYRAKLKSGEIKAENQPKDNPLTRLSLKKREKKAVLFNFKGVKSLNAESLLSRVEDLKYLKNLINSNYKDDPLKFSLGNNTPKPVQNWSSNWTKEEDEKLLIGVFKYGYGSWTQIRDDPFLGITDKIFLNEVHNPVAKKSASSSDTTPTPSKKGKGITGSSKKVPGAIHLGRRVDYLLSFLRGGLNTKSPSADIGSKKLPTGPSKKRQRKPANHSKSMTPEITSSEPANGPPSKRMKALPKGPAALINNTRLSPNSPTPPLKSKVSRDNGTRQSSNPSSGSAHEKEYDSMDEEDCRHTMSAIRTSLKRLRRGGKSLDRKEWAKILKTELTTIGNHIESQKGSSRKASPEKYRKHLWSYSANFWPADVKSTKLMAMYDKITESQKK

Sequence of Protein translocase subunit SecA (Escherichia coli (strain K12)) (P10408 whole entry): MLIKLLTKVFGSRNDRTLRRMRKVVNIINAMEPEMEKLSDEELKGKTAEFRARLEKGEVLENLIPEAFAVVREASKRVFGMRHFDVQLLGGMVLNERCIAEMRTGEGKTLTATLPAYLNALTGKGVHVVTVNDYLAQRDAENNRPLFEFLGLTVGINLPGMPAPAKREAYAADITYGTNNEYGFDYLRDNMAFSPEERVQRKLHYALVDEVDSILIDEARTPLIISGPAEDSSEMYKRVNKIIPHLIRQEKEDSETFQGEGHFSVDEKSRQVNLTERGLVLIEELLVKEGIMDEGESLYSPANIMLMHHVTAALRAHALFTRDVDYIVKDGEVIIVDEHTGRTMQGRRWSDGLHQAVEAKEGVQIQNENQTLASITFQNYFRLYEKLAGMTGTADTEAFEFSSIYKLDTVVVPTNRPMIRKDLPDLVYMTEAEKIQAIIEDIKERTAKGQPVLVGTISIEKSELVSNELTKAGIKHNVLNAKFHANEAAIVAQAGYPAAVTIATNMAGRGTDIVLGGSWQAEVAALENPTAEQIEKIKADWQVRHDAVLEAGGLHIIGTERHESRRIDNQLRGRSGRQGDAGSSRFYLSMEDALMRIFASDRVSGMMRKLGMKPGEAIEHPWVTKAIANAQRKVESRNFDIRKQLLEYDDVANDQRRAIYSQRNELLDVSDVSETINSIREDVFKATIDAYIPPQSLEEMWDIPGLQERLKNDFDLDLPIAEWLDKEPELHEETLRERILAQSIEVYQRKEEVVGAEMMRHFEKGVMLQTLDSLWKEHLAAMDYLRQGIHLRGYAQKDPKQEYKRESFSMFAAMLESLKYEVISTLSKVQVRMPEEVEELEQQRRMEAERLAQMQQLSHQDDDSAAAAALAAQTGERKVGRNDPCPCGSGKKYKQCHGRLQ

| SMILES | Percent Effect [1] [%] | Percent Effect [2] [%] | Percent Effect [3] [%] | Percent Effect [4] [%] | Percent Effect (Trypanosoma cruzi) [%] | Percent Effect [5] [%] | Percent Effect [6] [%] | Percent Effect (Homo sapiens) [%] | Percent Effect [7] [%] | Percent Effect [8] [%] | Percent Effect [9] [%] |
| --- | --- | --- | --- | --- | --- | --- | --- | --- | --- | --- | --- |
| Cc1nc(N2CCCCC2)ncc1C(=O)N1CC(C)(C)[C@@](C)(O)C1 | -4.9 | 0 | -4.56 | 7.93 | -2.05 | 4.22 | -6.09 | 7.42 | 8.6 | 6.17 | -1.76 |
| CCc1ccc(OCC(O)CN2CCC(O)CC2)cc1 (configuration not stated) | -6.44 | -2.6 | 5.75 | -12.1 | -4.21 | -1.05 | 5.42 | 11.1 | -2.86 | 0 | -19 |
| Cc1nc(N2CCN(C(=O)C3CC3)CC2)c2c(n1)c(C)nn2C | -1.08 | 6.67 | 0.162 | 0.614 | 3.73 | -4.75 | 10.2 | 18.7 | 6.35 | 12.8 | -11.8 |
| CN(C)C(CNC(=O)c1cc2c([nH]c1=O)CCCC2=O)c1ccsc1 (configuration not stated) | -5.23 | 16.2 | -3.65 | 17.4 | 4.55 | -0.554 | 2.51 | 1.27 | 5.94 | 18.3 | 45 |
| CCS(=O)(=O)N1CCCc2ccc(NC(=O)Cc3ccc(F)cc3)cc21 | 0.369 | 7.79 | -1.04 | -9.41 | -5.82 | 0.645 | 8.53 | 65.4 | -5.29 | -6.41 | -13.3 |
| CC(C)CCn1[nH]c(CNc2ccccc2)nc1=O | -2.4 | 2.63 | 4.53 | 4.24 | -9.06 | 2.37 | 16.2 | 2.77 | 2.13 | 2.6 | 4.81 |
| CN(C)CC(=O)N1C[C@@H]2CC[C@H](Oc3ccccc3Cl)[C@@H]2C1 | -5.55 | -4.05 | 9.46 | 5.31 | -2.17 | -3.48 | -2.5 | 6.65 | -1.07 | 3.9 | 9.09 |
| CCN1CC2(CCN(CCOCCO)CC2)CC(c2ccccc2)C1=O (configuration not stated) | -1.44 | 8 | -14.6 | 3.65 | 0.292 | -3.12 | 15.2 | 14.3 | 2.73 | 8.64 | -6.05 |
| CN(Cc1cncnc1)Cc1cn2c(n1)CN(C1CCOC1)CC2 (configuration not stated) | -2.37 | 5.33 | -0.62 | 5.52 | -2.51 | -21.7 | 8.38 | 8.32 | 5.21 | 12.5 | -5.82 |
| COCCN1C[C@@H]2CN(Cc3cccc(F)c3)CCC[C@]2(C(=O)O)C1 | -4.38 | 0 | 0.729 | -3.33 | -4.24 | 1.94 | 8.53 | 3.04 | -2.12 | -1.28 | -7.5 |
| C1CC(CN2CCO[C@H]3[C@H](OCC4CC4)CC[C@@H]32)CCO1 | -7.62 | 2.7 | -2.6 | -1.5 | -2.93 | 2.08 | 16.3 | 7.72 | 5.94 | 3.66 | -1.93 |
| CC(C(=O)NCc1ccnc(N2CCCC2)c1)n1cncn1 (configuration not stated) | -3.9 | 15.8 | -4.58 | -5.93 | -5.45 | 3.45 | 7.18 | 26.8 | 3.43 | 0 | -11.3 |
| Cc1ccc(CN(C)C(=O)CN2CCCC2Cn2cccn2)o1 (configuration not stated) | 0.121 | 2.7 | -3.95 | 12.4 | 5.99 | 0 | 1.9 | -5.92 | 2.65 | 7.32 | -4.66 |
| CCc1nc(C2CCCN2C(=O)CCc2cccs2)no1 (configuration not stated) | -3.51 | -2.7 | -4.68 | 4.58 | -3.81 | 1.29 | -4.49 | 3.17 | -0.99 | -8.54 | -2.06 |
| Cc1cn2c(n1)CCC(NC(=O)c1nc(C)ncc1Cl)C2 (configuration not stated) | -5.44 | 7.79 | 5.82 | 3.39 | 4.41 | 1.05 | 8.49 | -7.16 | 4.76 | 18.8 | -23.3 |
| CC(C)c1nnc(NC(=O)NCc2ccc(CO)c(F)c2)s1 | -5.17 | 11.4 | -2.17 | -0.945 | -1.95 | 3.66 | 11.8 | 26.1 | -5.21 | -2.53 | -11.2 |
| CC(C)N1CCC(Cc2cnc(-c3cccc(C(=O)O)c3)cn2)C1 (configuration not stated) | -3.78 | 1.35 | 12.1 | 1.95 | 1.19 | 1.62 | -3.59 | 7.71 | 0 | 9.09 | 5.67 |
| O=C(c1cccn1Cc1cccs1)N1CCN(C(=O)C2CC2)CC1 | -6.16 | 13 | 1.66 | 2.72 | 1.5 | -0.712 | 0.845 | 9.85 | 8.74 | 21.9 | 1.63 |
| CCOCCN1CCn2c(C)nnc2C1 | 2.73 | 19 | 2.63 | -1.98 | -5.03 | -3.23 | 13.9 | 11.9 | 4.17 | 12.7 | -27.4 |
| O=C(CN1CCOC(Cn2cccn2)C1)Nc1nncs1 (configuration not stated) | -7.55 | 10.4 | -7.65 | -17.4 | 10.3 | -4 | 11.2 | 13.3 | 9.52 | 18.8 | -22.6 |
| COCCNC(=O)Cn1nc(C(C)C)c2cnn(C(C)(C)C)c2c1=O | -2.65 | 5.48 | -1.93 | 5.56 | 3.72 | -1.36 | 17.6 | 15.1 | 8.6 | 15 | -6.24 |
| O=C(COC(=O)Cc1cccs1)NCc1cccc(NC(=O)C2CC2)c1 | -4.92 | 21.1 | 1.38 | -10.9 | -3.27 | -1.08 | 3.47 | 4.04 | 5.42 | 16.1 | -4.73 |

Reference: ChEMBL document CHEMBL3988442, “University of Dundee, Small-Polar-MMV Screening Library” (2021)
